From PubChem BioAssay (EPA / NIEHS)
Activity calls are given as the source filed them. Rule for the calls: active = hit-call score of the fitted dose curve at least 0.9, where 1 is the maximum; inactive = score below 0.9.

Legend:
Conditions in all cases: mRNA level, 48 h; actives raise or lower the signal
[1] = read-out: Cyclin D1 (CCND1), CCND1 (gene 595); assay: LTEA_HepaRG_CCND1: Life Technologies and Expression Analysis (LTEA) Assay for Cyclin D1 (CCND1) using HepaRG (AID 2283451)
Summary of the method: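 Expression change is measured by qRT-PCR in HepaRG cells after 48 h treatment across eight concentrations topping at 100 uM, with duplicate wells and DMSO (0.5%) serving as baseline for bidirectional fitting.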

[2] = read-out: catalase (CAT), CAT (gene 847); assay: LTEA_HepaRG_CAT: Life Technologies and Expression Analysis (LTEA) Assay for catalase (CAT) using HepaRG (AID 2283452);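 for AC50: TaqMan qRT-PCR signal normalized to ACTB GAPDH and POLR2A housekeeping genes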
Summary of the method: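 Differentiated HepaRG cells in serum-free induction medium were dosed 48 h in duplicate, eight half-log concentrations from 100 uM in 0.5% DMSO. Transcript measured by TaqMan qRT-PCR, normalised to ACTB/GAPDH/POLR2A, fitted bidirectionally against DMSO.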

[3] = read-out: flavin-containing dimethylaniline monooxygenases 3 (FMO3), FMO3 (gene 2328); assay: LTEA_HepaRG_FMO3: Life Technologies and Expression Analysis (LTEA) Assay for flavin-containing dimethylaniline monooxygenases 3 (FMO3) using HepaRG (AID 2283453)
Summary of the method: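 Differentiated HepaRG cells in serum-free induction medium, exposed 48 h in duplicate to 8 half-log concentrations up to 100 uM in 0.5% DMSO. FMO3 mRNA by qRT-PCR, normalized to ACTB, GAPDH, POLR2A; bidirectional fit vs DMSO.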

[4] = read-out: Cytochrome P450 (CYP1A1), CYP1A1 (gene 1543); assay: LTEA_HepaRG_CYP1A1: Life Technologies and Expression Analysis (LTEA) Assay for Cytochrome P450 (CYP1A1) using HepaRG (AID 2283454)
Summary of the method: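 Using HepaRG cultures with 0.5% DMSO as vehicle, eight-concentration exposures (max 100 uM) lasted 48 h. Transcript levels were measured by TaqMan qRT-PCR and normalized to ACTB, GAPDH and POLR2A.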

[5] = read-out: CFLAR gene, CFLAR (gene 8837); assay: LTEA_HepaRG_CFLAR: Life Technologies and Expression Analysis (LTEA) Assay for CFLAR gene using HepaRG (AID 2283455)
Summary of the method: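 HepaRG cells were plated for 48 h, switched to serum-free induction medium, then exposed in duplicate for 48 h to 8 concentrations (top 100 uM, half-log steps, 0.5% DMSO). CFLAR mRNA was measured by qRT-PCR, normalized to ACTB, GAPDH and POLR2A.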

[6] = read-out: Forkhead box O1 (FOXO1), FOXO1 (gene 2308); assay: LTEA_HepaRG_FOXO1: Life Technologies and Expression Analysis (LTEA) Assay for Forkhead box O1 (FOXO1) using HepaRG (AID 2283456)
Summary of the method: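 Differentiated human HepaRG cells in serum-free induction medium were exposed in duplicate for 48 h to eight half-log concentrations (top 100 uM, 0.5% DMSO). FOXO1 mRNA was measured by TaqMan qRT-PCR, normalised to ACTB, GAPDH and POLR2A, and fitted bidirectionally against DMSO.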

[7] = read-out: growth arrest and DNA damage 45 (GADD45A), GADD45A (gene 1647); assay: LTEA_HepaRG_GADD45A: Life Technologies and Expression Analysis (LTEA) Assay for growth arrest and DNA damage 45 (GADD45A) using HepaRG (AID 2283458)
Summary of the method: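 Cells plated and cultured 48 h, switched to serum-free induction medium, then dosed for 48 h (100 uM top, half-log dilutions, 0.5% DMSO). RNA was isolated and transcript measured by Fluidigm qRT-PCR.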

[8] = read-out: Forkhead box O3 (FOXO3), FOXO3 (gene 2309); assay: LTEA_HepaRG_FOXO3: Life Technologies and Expression Analysis (LTEA) Assay for Forkhead box O3 (FOXO3) using HepaRG (AID 2283459)
Summary of the method: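 Differentiated human HepaRG cells in serum-free induction medium were exposed in duplicate for 48 h to eight half-log concentrations up to 100 uM in 0.5% DMSO. FOXO3 mRNA was quantified by qRT-PCR, normalized to ACTB, GAPDH and POLR2A, with bidirectional fitting versus DMSO.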

[9] = read-out: ABC Transporter (ABCB1), ABCB1 (gene 5243); assay: LTEA_HepaRG_ABCB1: Life Technologies and Expression Analysis (LTEA) Assay for ABC Transporter (ABCB1) using HepaRG (AID 2283460)
Summary of the method: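 Differentiated human HepaRG cells, plated 48 h then switched to serum-free induction medium, were exposed in duplicate to eight half-log concentrations up to 100 uM in 0.5% DMSO for 48 h. ABCB1 mRNA was measured by TaqMan qRT-PCR, normalized to ACTB/GAPDH/POLR2A.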

[10] = read-out: growth arrest and DNA damage 45 (GADD45B), GADD45B (gene 4616); assay: LTEA_HepaRG_GADD45B: Life Technologies and Expression Analysis (LTEA) Assay for growth arrest and DNA damage 45 (GADD45B) using HepaRG (AID 2283461)
Summary of the method: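 Human HepaRG monolayers receive chemicals for 48 h at eight half-log concentrations, highest 100 uM, in 0.5% DMSO. Expression is measured by TaqMan qRT-PCR and normalized to ACTB, GAPDH and POLR2A.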

[11] = read-out: ABC Transporter (ABCC3), ABCC3 (gene 8714); assay: LTEA_HepaRG_ABCC3: Life Technologies and Expression Analysis (LTEA) Assay for ABC Transporter (ABCC3) using HepaRG (AID 2283462)
Summary of the method: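 Transcriptional change of ABCC3 in HepaRG after 48 h treatment, determined by qRT-PCR normalized to endogenous controls. Concentrations spanned eight half-log steps to 100 uM in 0.5% DMSO.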

[12] = read-out: ABC Transporter (ABCB11), ABCB11 (gene 8647); assay: LTEA_HepaRG_ABCB11: Life Technologies and Expression Analysis (LTEA) Assay for ABC Transporter (ABCB11) using HepaRG (AID 2283463)
Summary of the method: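 Differentiated human HepaRG cells were exposed for 48 h in serum-free induction medium to eight half-log concentrations up to 100 uM in 0.5% DMSO. ABCB11 mRNA was quantified by qRT-PCR, normalized to ACTB, GAPDH and POLR2A, and fitted bidirectionally versus DMSO.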

[13] = read-out: ABC Transporter (ABCC2), ABCC2 (gene 1244); assay: LTEA_HepaRG_ABCC2: Life Technologies and Expression Analysis (LTEA) Assay for ABC Transporter (ABCC2) using HepaRG (AID 2283464)
Summary of the method: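 After plating and 48 h culture, HepaRG medium is replaced with serum-free induction medium and chemicals are added (8 concentrations, max 100 uM, 0.5% DMSO) for 48 h. Total RNA then undergoes qRT-PCR for ABCC2 with housekeeping normalization.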

[14] = read-out: Broad substrate specificity ATP-binding cassette transporter ABCG2 (Homo sapiens) (UniProt Q9UNQ0); assay: LTEA_HepaRG_ABCG2: Life Technologies and Expression Analysis (LTEA) Assay for ABC Transporter (ABCG2) using HepaRG (AID 2283465)
Summary of the method: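 Differentiated HepaRG cells in serum-free induction medium were exposed for 48 h, in duplicate, to eight half-log concentrations up to 100 uM in 0.5% DMSO. ABCG2 mRNA was measured by TaqMan qRT-PCR, normalized to ACTB, GAPDH and POLR2A, and fitted bidirectionally versus DMSO.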

[15] = read-out: Peroxisomal acyl-coenzyme A oxidase 1 (ACOX1) gene, ACOX1 (gene 51); assay: LTEA_HepaRG_ACOX1: Life Technologies and Expression Analysis (LTEA) Assay for Peroxisomal acyl-coenzyme A oxidase 1 (ACOX1) gene using HepaRG (AID 2283467)
Summary of the method: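 Differentiated human HepaRG cells were exposed in duplicate for 48 h in serum-free induction medium to eight half-log concentrations up to 100 uM in 0.5% DMSO. ACOX1 mRNA was then quantified by TaqMan qRT-PCR, normalized to ACTB, GAPDH and POLR2A.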

[16] = read-out: Alkaline Phosphatase, Placental (ALPP) gene, ALPP (gene 250); assay: LTEA_HepaRG_ALPP: Life Technologies and Expression Analysis (LTEA) Assay for Alkaline Phosphatase, Placental (ALPP) gene using HepaRG (AID 2283468)
Summary of the method: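 Using human liver HepaRG cells, chemicals are tested in duplicate over 48 h at half-log concentrations topping at 100 uM; phenobarbital 1 mM serves as induction control. ALPP mRNA change by qRT-PCR, bidirectional fit against vehicle.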

[17] = read-out: Bcl-2 (BAD) gene, BAD (gene 572); assay: LTEA_HepaRG_BAD: Life Technologies and Expression Analysis (LTEA) Assay for Bcl-2 (BAD) gene using HepaRG (AID 2283469)
Summary of the method: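 Differentiated human HepaRG cells in serum-free induction medium were exposed in duplicate for 48 h to eight concentrations (top 100 uM, half-log steps, 0.5% DMSO). BAD mRNA was quantified by qRT-PCR normalised to ACTB, GAPDH and POLR2A, with bidirectional fitting versus DMSO.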

[18] = read-out: Bcl-2 (BAX) gene, BAX (gene 581); assay: LTEA_HepaRG_BAX: Life Technologies and Expression Analysis (LTEA) Assay for Bcl-2 (BAX) gene using HepaRG (AID 2283470)
Summary of the method: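 HepaRG (human liver), 48 h exposure, duplicate wells. 8-pt curve, half-log from 100 uM, 0.5% DMSO. BAX transcript by TaqMan qRT-PCR; ACTB/GAPDH/POLR2A normalization; gain or loss vs DMSO baseline.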

[19] = read-out: ATP-citrate lyase (ACLY), ACLY (gene 47); assay: LTEA_HepaRG_ACLY: Life Technologies and Expression Analysis (LTEA) Assay for ATP-citrate lyase (ACLY) using HepaRG (AID 2283466)
Summary of the method: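 Differentiated human HepaRG cells in serum-free induction medium exposed 48 h, in duplicate, to eight half-log concentrations from 100 uM top in 0.5% DMSO; ACLY mRNA measured by qRT-PCR, normalized to ACTB, GAPDH, POLR2A, fitted bidirectionally versus DMSO.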

Measured: AC50

Broad substrate specificity ATP-binding cassette transporter ABCG2 (Homo sapiens), sequence (Q9UNQ0 whole entry, looked up): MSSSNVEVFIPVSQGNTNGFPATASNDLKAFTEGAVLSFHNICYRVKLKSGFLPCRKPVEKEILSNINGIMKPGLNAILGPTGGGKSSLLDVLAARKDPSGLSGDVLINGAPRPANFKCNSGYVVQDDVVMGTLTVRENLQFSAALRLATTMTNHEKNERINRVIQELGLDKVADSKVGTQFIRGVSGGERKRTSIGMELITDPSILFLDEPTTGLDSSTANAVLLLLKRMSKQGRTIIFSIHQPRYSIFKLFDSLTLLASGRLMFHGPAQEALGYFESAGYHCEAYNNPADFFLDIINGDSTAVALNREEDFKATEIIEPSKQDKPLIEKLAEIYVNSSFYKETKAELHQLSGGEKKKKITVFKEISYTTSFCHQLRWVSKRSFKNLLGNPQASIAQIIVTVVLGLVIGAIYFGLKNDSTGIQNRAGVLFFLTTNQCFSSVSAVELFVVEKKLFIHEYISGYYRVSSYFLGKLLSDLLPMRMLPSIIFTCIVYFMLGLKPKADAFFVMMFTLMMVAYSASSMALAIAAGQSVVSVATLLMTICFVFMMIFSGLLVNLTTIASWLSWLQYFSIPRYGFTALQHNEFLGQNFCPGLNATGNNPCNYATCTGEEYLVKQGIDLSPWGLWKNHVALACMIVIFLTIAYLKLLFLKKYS

O=C1O[C@H]([C@H](O)CO)C(O)=C1O
active: [4] 64.4 µM
not listed: [19]
inactive: all other assays above

O=Cc1ccccc1C=O
active: [4] 18.5 µM
inactive: all other assays above

CCCCC(CC)CO (configuration not stated)
active: [4] 39.1 µM
inactive: all other assays above

NC=O
inactive: all assays above

CC(COCC(C)OC(=O)c1ccccc1)OC(=O)c1ccccc1 (configuration not stated)
active: [4] 87.6 µM
not listed: [15]
inactive: all other assays above

Cc1ccc(-c2cc(C(F)(F)F)nn2-c2ccc(S(N)(=O)=O)cc2)cc1
inactive: [1] | [7] | [10] | [11] | [12] | [14] | [16] | [17] | [18]
active: [2] 83.6 µM | [3] 76.8 µM | [4] 12.5 µM | [5] 78.3 µM | [6] 77.2 µM | [8] 93.6 µM | [9] 82.2 µM | [13] 85 µM | [19] 89.6 µM | [15] 92.9 µM
